ALDH1A1 block: qHTS Assay for Inhibitors of Aldehyde Dehydrogenase 1 (ALDH1A1) | Aldehyde dehydrogenase 1A1 (Homo sapiens), P00352 | Purified ALDH1A1, NADH fluorescence, propionaldehyde substrate | Potency, µM (titrated, usually from 75.3 µM), inactives show at the highest dose activity, negative = inhibition, hits mostly inhibitors | 220,000 compounds, 7.3% hits | AID 1030, 2008; active means well fitted inhibition curve with a large enough effect, not every such curve was filed as active; inconclusive means small, poorly fitted or top-dose-only effect, or another doubt; inactive means no such curve, though single readings can be large or run the other way;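 further: potency means the concentration at half of the fitted maximal effect; plate controls were no enzyme wells and a reference inhibitor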
HTT aggregate: qHTS Multiplex Assay to Identify Dual Action Probes in a Cell Model of Huntington: Aggregate Formation (GFP); PC12 HttQ103-GFP aggregates, Acumen cytometry, 40 h; Potency, µM (titrated, usually from 46.1 µM), for the others: top-dose activity change, negative = inhibition, actives largely listed as inhibitors; 220,000 compounds, 1.1% hits; AID 1688, 2009; further: potency means the concentration at half of the fitted maximal effect; on the % scale 0 is the no-effect control and ±100 the full control effect; nearly all actives have a fitted effect of over 60% in size
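Aggregate formation scored by laser-scanning cytometer (488 excitation, 500–530 emission) in lysed PC12 cells expressing Q103-GFP after 100 nM tebufenozide induction; library tested in dose series, with ATPLite reagent added in the multiplex.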
CBFb-RUNX1 inh: qHTS Assay for Compounds Blocking the Interaction Between CBF-beta and RUNX1 for the Treatment of Acute Myeloid Leukemia; Runt-related transcription factor 1 (Homo sapiens) + Core-binding factor subunit beta …; Potency, µM (doses to about 59.8 µM), without a hit: at the top dose activity, negative = inhibition, most hits filed as inhibitors; 230,000 tested, under 10 active; AlphaScreen CBFb-His/RUNX1-biotin binding, biochemical; further: % of control where 0% means no effect
Target sequence (Q01196 whole entry, looked up): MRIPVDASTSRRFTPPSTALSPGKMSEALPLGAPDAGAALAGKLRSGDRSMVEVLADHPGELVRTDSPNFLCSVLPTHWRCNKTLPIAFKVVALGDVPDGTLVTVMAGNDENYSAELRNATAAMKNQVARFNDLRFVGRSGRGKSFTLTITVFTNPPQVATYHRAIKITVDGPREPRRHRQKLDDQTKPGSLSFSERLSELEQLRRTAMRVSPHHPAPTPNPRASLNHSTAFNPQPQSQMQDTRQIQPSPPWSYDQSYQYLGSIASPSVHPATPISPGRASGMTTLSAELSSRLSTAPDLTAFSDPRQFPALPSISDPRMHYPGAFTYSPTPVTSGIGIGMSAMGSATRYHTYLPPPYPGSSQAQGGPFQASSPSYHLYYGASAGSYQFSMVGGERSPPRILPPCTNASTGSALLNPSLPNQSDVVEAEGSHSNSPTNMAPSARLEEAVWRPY
Target sequence (Q13951 whole entry, looked up): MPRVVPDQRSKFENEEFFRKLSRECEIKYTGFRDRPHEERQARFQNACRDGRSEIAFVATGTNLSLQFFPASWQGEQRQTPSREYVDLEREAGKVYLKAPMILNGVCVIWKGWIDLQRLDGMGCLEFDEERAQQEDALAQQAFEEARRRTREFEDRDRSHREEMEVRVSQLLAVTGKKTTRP
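AlphaScreen proximity signal reports loss of binding between His-tagged CBF-beta and biotin-labelled RUNX1, each at 30 nM. Proteins are pre-associated for 20 minutes, compounds added for 15 minutes, then beads for 90 minutes, all at ambient temperature.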
HPGD inh: qHTS Assay for Inhibitors of HPGD (15-Hydroxyprostaglandin Dehydrogenase) | 15-hydroxyprostaglandin dehydrogenase [NAD(+)] (Homo sapiens), P15428 | purified HPGD, NADH fluorescence kinetic, PGE2 substrate | Potency, µM, inactives show top-dose activity change, negative = inhibition, actives largely listed as inhibitors | 150,000 compounds, 4.3% hits; active means well fitted inhibition curve with a large enough effect, not every such curve was filed as active; inconclusive means small, poorly fitted or top-dose-only effect, or another doubt; inactive means no such curve, though single readings can be large or run the other way; further: potency means the concentration at half of the fitted maximal effect; on the % scale 0 is the no-effect control and ±100 the full control effect
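20 nM HPGD preincubated 15 min at room temperature with compound in 50 mM Tris-HCl pH 8, 0.01% Tween 20. Started with 1 mM NAD+ and 30 uM prostaglandin E2; NADH fluorescence (360/450 nm) read 5 times over 30-s intervals, last minus first.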
KDM4E inh: qHTS Assay for Inhibitors of Human Jumonji Domain Containing 2E (JMJD2E); Potency, µM (doses to about 57.1 µM), without a hit: at the highest dose activity change, negative = inhibition, hits mostly inhibitors; 230,000 compounds, 1.6% hits; JMJD2E catalytic domain, FDH-coupled NADH fluorescence (FDH is formaldehyde dehydrogenase); AID 2147, 2009; active means well fitted inhibition curve with a large enough effect, not every such curve was filed as active; inconclusive means small, poorly fitted or top-dose-only effect, or another doubt; inactive means no such curve, though single readings can be large or run the other way;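 further: potency means the concentration at half of the fitted maximal effect; 0% = wells with enzyme and -100% = buffer wells without enzyme; nearly all actives have a fitted effect of over 50% in size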
HTT ATP protect: qHTS Multiplex Assay to Identify Dual Action Probes in a Cell Model of Huntington: Cytoprotection (ATP). PC12 HTT-Q103 induced, cytoprotection, ATP luminescence, 40 h. Potency, µM (series often up to 56.4 µM), inactives show cytoprotection (ATP increase), hits mostly activators. 230,000 compounds, 0.14% hits; further: potency means the concentration at half of the fitted maximal effect; % of control where 0% means no effect; nearly all actives have a fitted effect of over 45% in size
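Readout: ATPlite luminescence (ATP level). Model: stable PC12, inducible Htt exon1 Q103-GFP. Inducer: tebufenozide, 100 nM final. Compounds: dose series. No G418 in medium.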
* marks the source's active call; other numbers are inactive results; ? = inconclusive; . = not tested or not shown; [ ] = another dose, or the depositor's remark. In the library only some 9.8% were active in any assay of this set; here they are far more common. Unless noted, the call rests on the fitted dose curve; in most records, active means well fitted curve in the direction sought with a large enough effect; inconclusive means small, poorly fitted or top-dose-only effect, or another doubt; inactive means no such curve, though single readings can be large; an effect the other way counts as inactive or inconclusive.

SMILES	ALDH1A1 block	HTT aggregate	CBFb-RUNX1 inh	HPGD inh	KDM4E inh	HTT ATP protect
Cc1ccc(CSc2nc3c(c(N(C)C)n2)CCCC3)cc1	?	?	?	-11%	-11%	6%[10 µM]
COc1ccc(NC(=O)Nc2cccs2)cc1OC	22µM*	19%[9.22 µM]	-24%	-7%	?	-55%
O=S(=O)(NCc1ccco1)c1cnc(Cl)c(Br)c1	22µM*	-2%	-3%	-14%	-9%	.
COCC(O)CSc1c([N+](=O)[O-])nc(C)n1Cc1ccc(OC)c([N+](=O)[O-])c1 (stereo unspecified)	25µM*	-5%	2%	-4%	-1%	-5%[1.9 µM]
CC[C@H](C)[C@@H](NC(=O)O[C@H]1C(=O)c2ccc(OC)cc2O[C@@H]1c1ccc2c(c1)OCO2)C(=O)OC	2%	.	3%	0%	3%	-27%
N#Cc1nc(COc2ccc(Cl)cc2)oc1N1CCCCCC1	?	-30%	?	?	-6%	-34%
CCCC(=O)NCCc1c(I)[nH]c2ccc(OC)cc12	20µM*	.	5%	.	.	-35%
COC(=O)CSc1nnc(CNC(=O)c2ccc(S(=O)(=O)N3CCOCC3)cc2)n1C	-2%	-3%	3%	.	-2%	-15%
N=C1CCC[C@@H]1C(=S)SCCC(N)=O	11%[13.5 µM]	.	.	-10%	.	-17%[10 µM]
COc1ccc(CN2C(=O)CS(=O)CC2=O)cc1OC	8.9µM*	16%	4%	-12%	2%	-6%[10 µM]
COC(=O)CN1C(=O)N/C(=C/c2ccccc2OC)C1=O	?	-4%	-2%	.	-12%	-14%
COc1ccc(Nc2nc(-c3ccc4c(c3)NC(=O)CO4)cs2)cc1	?	?	-10%	.	-6%	-7%
Cc1ccc(S(=O)(=O)NN=C2CCN(Cc3ccccc3)CC2)cc1	3.5µM*	-8%	-1%	-4%	-4%	.
COC(=O)c1cc(OC)c(OC)cc1NC(=O)CN1CCCCC1	1%	0.63µM*	2%	-3%	1%	0%[0.074 µM]
C/C=C(\CS(=O)(=O)c1ccccc1)S(=O)(=O)c1ccccc1	8.9µM*	?	13%	-12%	-2%	?
O=C(NCCc1c[nH]c2ccccc12)C(=O)NCC1OCCCN1S(=O)(=O)c1cccs1 (stereo unspecified)	25µM*	-24%	-9%	.	2%	-43%
CCCN1C(=O)/C(=N\OCC(=O)NC23CC4CC(CC(C4)C2)C3)c2ccccc21	0.28µM*	?	-4%	16µM*	0%	-7%[10 µM]
CCSc1nc2c(c(=O)[nH]c(=O)n2C)n1CC(O)COc1ccccc1C (stereo unspecified)	28µM*	6%	10%	14µM*	4%	-6%[10 µM]
COc1ccc(C(C)=O)cc1COC(=O)c1ccc2c(c1)OCO2	10µM*	-6%	0%	-14%	11%	-5%[10 µM]
CCOC(=O)C1(CCOC)CCN(Cc2ccc(C3CCCCO3)s2)CC1 (stereo unspecified)	-2%	-13%[9.22 µM]	12%	.	-1%	-5%[10 µM]
O=C(CN1CCC(Cc2ccccc2)CC1)Nc1ccc2c(c1)OCCO2	28µM*	-3%[9.22 µM]	-7%	-8%	-22%	10%
C/C(NC1CCCC1)=C(/C#N)C(N)=O	10%	-8%	5%	-21%	11%	9%[0.074 µM]
C[C@@H](c1ccccc1)N1C(=O)[C@H]2[C@H]3[C@H](O)[C@H](O)C/C(=N/OC[C@@H](O)COCc4ccco4)[C@H]3CC[C@@H]2C1=O	-11%[13.5 µM]	.	-1%[13.1 µM]	.	.	13%[10 µM]
C/C(=N\Nc1ccc2nncn2n1)c1ccccn1	.	-28%[9.22 µM]	?	.	10µM*	-11%[10 µM]
COC(=O)CCC(=O)OC1(C)C(=O)C=C2C=C(CCCNC(=O)OC(C)(C)C)OC=C2C1=O (stereo unspecified)	-1%	.	14%	3%	-2%	15%
SMILES	ALDH1A1 block	HTT aggregate	CBFb-RUNX1 inh	HPGD inh	KDM4E inh	HTT ATP protect
Cc1ccccc1CS(=O)(=O)c1nnc([C@H](CC(C)C)NC(=O)OC(C)(C)C)o1	0%	?	2%	13µM*	-4%	-167%[0.074 µM]
CCc1nnc(NS(=O)(=O)c2ccc(NC(=S)NC(=O)c3ccncc3)cc2)s1	.	-14%[9.22 µM]	6%	.	?	-15%[10 µM]
COCCn1c(C)cc(/C=C2\NC(=S)N(C)C2=O)c1C	16µM*	-3%	-17%	20µM*	-29%	.
CCOC(=O)CNC(=O)O[C@@H]1C(=O)c2cc(Br)ccc2O[C@H]1c1ccc2c(c1)OCO2	10%	.	15%	-11%	-5%	-23%
CC(C)(C)NC(=O)NC(=O)CN1CCN(c2ccccc2)CC1	-4%	-8%	0%	.	-1%	19%
CN1C(=S)SC2CS(=O)(=O)CC21C (stereo unspecified)	.	16%[9.22 µM]	5%	.	6%	33%[10 µM]
Cn1c(=O)c2c(nc(N3CCCCCC3)n2CC(=O)c2ccccc2)n(C)c1=O	4.5µM*	5%[9.22 µM]	1%	-12%	-7%	-16%[10 µM]
Cc1ccc(-n2nnc3c(SCC(=O)NCC4CCCO4)ncnc32)cc1 (stereo unspecified)	1%	?	7%	1.3µM*	4%	2%[10 µM]
NC(=O)c1c(NC(=O)CN2CCOCC2)sc2c1CCC2	?	5%	9%	-13%	?	-16%[10 µM]
C[N+](C)(C)/N=C\c1ccc(O)c(O)c1	7%[13.5 µM]	.	.	-4%	.	9%[10 µM]
Cc1ccccc1OCCNC(=O)c1ccc2ccccc2n1	5%	7%	25%	-23%	-6%	15%[10 µM]
CCC(=O)N(CC(=O)Nc1sc(C)c(C)c1C(N)=O)Cc1ccc(F)cc1	.	-13%[9.22 µM]	0%	.	-3%	20%[10 µM]
CCCSc1nsc(NC(=O)CCC)n1	?	-13%	-4%	.	4%	-78%
O=C(Cc1ccc2c(c1)CCCC2)Nc1ccc2ccccc2c1	22µM*	-19%	2%	?	-29%	.
COc1ccc(P(=O)(COc2ccc([N+](=O)[O-])cc2)c2ccc(OC)cc2)cc1	7.1µM*	-7%	-5%	-5%	0%	.
N=C1S/C(=C\c2ccc(-c3ccccc3C(=O)O)o2)C(=O)N1c1ccc2c(c1)OCO2	11µM*	22%	-4%	.	5.6µM*	-102%
